From PubChem BioAssay (EPA / NIEHS)
The source made the active and inactive calls. Rule for the calls: active = hit-call score of the fitted dose curve at least 0.9, where 1 is the maximum; inactive = score below 0.9.

Columns and labels:
[1] = target: CCAAT/enhancer-binding protein beta (Homo sapiens) (UniProt P17676); experiment: ATG_C_EBP_CIS: Attagene CIS-FACTORIAL HepG2 Assay for human CCAAT/Enhancer Binding Protein (C/EBP) beta (AID 2282927); conditions: HepG2 Attagene cis-factorial transcription factor reporter; actives raise or lower the signal
Sequence of CCAAT/enhancer-binding protein beta (Homo sapiens) (P17676 whole entry, looked up): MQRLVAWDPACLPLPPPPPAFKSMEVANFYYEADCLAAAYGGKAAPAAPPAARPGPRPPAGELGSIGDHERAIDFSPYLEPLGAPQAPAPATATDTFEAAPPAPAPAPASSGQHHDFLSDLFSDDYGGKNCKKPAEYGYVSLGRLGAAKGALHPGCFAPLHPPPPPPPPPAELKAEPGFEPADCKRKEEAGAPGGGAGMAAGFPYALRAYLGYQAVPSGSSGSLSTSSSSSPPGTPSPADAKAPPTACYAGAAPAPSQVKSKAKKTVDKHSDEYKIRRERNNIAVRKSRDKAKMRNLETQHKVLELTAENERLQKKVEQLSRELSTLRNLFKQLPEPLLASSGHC
Summary of the method: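 Transiently transfected HepG2 (MRTU library, endogenous TF-driven promoters); 24 h dosing; total RNA → oligo(dT) RT → PCR → 6-FAM primer extension → HpaI digest → CE; fit bidirectionally vs DMSO.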

[2] = ATG_CMV_CIS: Attagene CIS-FACTORIAL HepG2 Assay for human CMV (Internal Marker) (AID 2282928); conditions: HepG2 CMV promoter reporter, transcription factor profiling; actives raise or lower the signal;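 note: endpoint acts as a background internal control marker rather than a target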
Summary of the method: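 Endogenous transcription factor activity read in HepG2 via transfected cis-promoter reporter units. After 24 h dosing, reporter mRNA measured by RT-PCR/capillary electrophoresis; gain or loss of signal fit relative to DMSO.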

[3] = ATG_DR4_LXR_CIS: Attagene CIS-FACTORIAL HepG2 Assay for human Liver X Receptor (LXR), DR4 submotif (AID 2282929); conditions: HepG2 Attagene DR4 cis-reporter, mRNA transcription; actives raise or lower the signal
Summary of the method: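 Transiently transfected HepG2 liver cells; cis-regulated reporters; 24 h dosing. RT-PCR plus CE read-out of reporter mRNA. DMSO baseline, bidirectional curve fitting.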

[4] = ATG_AP_1_CIS: Attagene CIS-FACTORIAL HepG2 Assay for human Activator Protein 1 (AP-1) (AID 2282931); conditions: HepG2 Attagene cis-factorial AP-1 reporter mRNA; actives raise or lower the signal
Summary of the method: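 We transfected HepG2 cells transiently with a set of cis-regulated reporter transcription units, dosed them for 24 h, and quantified reporter mRNA via RT-PCR and capillary electrophoresis, scoring gain or loss of signal relative to DMSO.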

[5] = ATG_BRE_CIS: Attagene CIS-FACTORIAL HepG2 Assay for human Bone Morphogenetic Protein (BMP) Response Element (BRE) (AID 2282933); conditions: HepG2 BMP response element reporter, Attagene transcription factor profiling; actives raise or lower the signal
Summary of the method: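 Endogenous transcription factor activity read in transiently transfected HepG2 cells after 24 h chemical exposure. Bidirectional curve fitting against DMSO; readout is reporter transcript level by RT-PCR with capillary electrophoresis of labelled products.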

[6] = ATG_E_Box_CIS: Attagene CIS-FACTORIAL HepG2 Assay for human Enhancer Box (E-box) (AID 2282936); conditions: HepG2 E-box cis-reporter transcription, actives raise or lower the signal
Summary of the method: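 First, HepG2 cells receive multiple cis-regulated reporter constructs by transient transfection. Next, chemicals are applied for 24 h. Finally, reporter mRNA is quantified via RT-PCR and capillary electrophoresis, with DMSO as baseline.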

[7] = ATG_EGR_CIS: Attagene CIS-FACTORIAL HepG2 Assay for human Early Growth Response 1 (EGR1) (AID 2282938); conditions: HepG2 Attagene CIS-FACTORIAL EGR reporter mRNA; actives raise or lower the signal
Summary of the method: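 Multiplexed cis-reporter system in human hepatoma HepG2 cells, transiently transfected. Cells are dosed for 24 h; reporter transcripts are amplified, fluorescently tagged and sized by capillary electrophoresis, with DMSO as negative control.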

[8] = ATG_M_19_CIS: Attagene CIS-FACTORIAL HepG2 Assay for M19 Transcription Factor (Internal Marker) (AID 2282939); conditions: HepG2 Attagene CIS-FACTORIAL M19 internal marker reporter; actives raise or lower the signal
Summary of the method: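 Internal marker readout, fitted in both directions against DMSO, from HepG2 cells carrying transfected cis-element reporter constructs; RT-PCR and capillary electrophoresis of reporter mRNA after 24 h exposure.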

[9] = ATG_Ets_CIS: Attagene CIS-FACTORIAL HepG2 Assay for human Erythroblast Transformation Specific (ETS) (AID 2282941); conditions: HepG2 ETS cis-reporter transcription, actives raise or lower the signal
Summary of the method: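 Steps: transfect HepG2 with multiple reporter units; treat compound 24 h; isolate RNA, DNase-treat, reverse-transcribe; PCR-amplify, label with 6-FAM, digest with HpaI; separate by capillary electrophoresis. Activity fitted both directions versus DMSO.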

[10] = ATG_FoxO_CIS: Attagene CIS-FACTORIAL HepG2 Assay for human Forkhead box O (FoxO) (AID 2282943); conditions: HepG2 Attagene cis-reporter, FoxO element, mRNA; actives raise or lower the signal
Summary of the method: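 Read-out: fluorescence of 6-FAM-labelled reporter cDNA fragments resolved by capillary electrophoresis. Transiently transfected HepG2 cells were dosed for 24 h; activity fitted in both directions relative to DMSO controls.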

[11] = ATG_GATA_CIS: Attagene CIS-FACTORIAL HepG2 Assay for human GATA Binding Protein (AID 2282944); conditions: HepG2 GATA cis-element reporter, Attagene multiplex mRNA; actives raise or lower the signal
Summary of the method: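 Reporter transcripts from a GATA cis-regulated unit, among multiplexed reporters in transfected HepG2 cells, were measured by RT-PCR with capillary electrophoresis after 24 h dosing. Induction or loss scored relative to DMSO.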

[12] = ATG_ISRE_CIS: Attagene CIS-FACTORIAL HepG2 Assay for human Interferon Regulatory Factor 1 (IRF1) binding to an Interferon-Stimulated Response Element (ISRE) (AID 2282948); conditions: HepG2 ISRE cis-reporter (Attagene), mRNA transcription readout; actives raise or lower the signal
Summary of the method: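 Transfected HepG2 (multiple reporter transcription units, cis elements) dosed 24 h. RNA → oligo(dT) RT → PCR → 6-FAM primer extension → HpaI → CE. DMSO = negative control/baseline.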

[13] = ATG_M_06_CIS: Attagene CIS-FACTORIAL HepG2 Assay for M06 Transcription Factor (Internal Marker) (AID 2282950); conditions: HepG2 Attagene CIS-FACTORIAL M06 internal marker reporter; actives raise or lower the signal
Summary of the method: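 Serves as a background control readout. Transfected HepG2 exposed to compounds for 24 h, then reporter transcripts quantified by fluorescent RT-PCR and capillary electrophoresis. Both directions fitted against DMSO baseline.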

[14] = ATG_MRE_CIS: Attagene CIS-FACTORIAL HepG2 Assay for human Metal Responsive Element (MRE) (AID 2282954); conditions: HepG2 MRE cis-reporter transcription, Attagene multiplex; actives raise or lower the signal
Summary of the method: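 Fluorescent reporter fragments separated by capillary electrophoresis give mRNA induction for the MRE unit after 24 h treatment of transfected HepG2 cells. Endogenous transcription-factor activity is read; DMSO serves as negative control and baseline.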

[15] = target: Paired box protein Pax-6 (Homo sapiens) (UniProt P26367); experiment: ATG_Pax6_CIS: Attagene CIS-FACTORIAL HepG2 Assay for human Paired Box 6 (PAX6) (AID 2282956); conditions: HepG2 CIS-FACTORIAL PAX6 reporter transcription, RNA readout; actives raise or lower the signal
Sequence of Paired box protein Pax-6 (Homo sapiens) (P26367 whole entry, looked up): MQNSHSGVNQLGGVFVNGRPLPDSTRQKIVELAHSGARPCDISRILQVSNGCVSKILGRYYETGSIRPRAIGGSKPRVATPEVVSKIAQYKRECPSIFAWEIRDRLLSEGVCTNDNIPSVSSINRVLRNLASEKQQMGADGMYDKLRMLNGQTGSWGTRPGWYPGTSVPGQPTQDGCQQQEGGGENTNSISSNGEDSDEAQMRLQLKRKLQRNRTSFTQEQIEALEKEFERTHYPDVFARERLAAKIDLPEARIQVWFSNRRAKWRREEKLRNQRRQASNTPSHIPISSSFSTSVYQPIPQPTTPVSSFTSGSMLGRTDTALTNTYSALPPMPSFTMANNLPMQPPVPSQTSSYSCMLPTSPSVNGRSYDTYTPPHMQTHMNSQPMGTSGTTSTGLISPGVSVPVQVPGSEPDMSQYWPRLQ
Summary of the method: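 Transient MRTU transfection of HepG2 → compound exposure 24 h → TriZol RNA, oligo(dT) RT → PCR, 6-FAM primer extension, HpaI cut → capillary electrophoresis; activity fitted both directions against DMSO.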

[16] = ATG_Sox_CIS: Attagene CIS-FACTORIAL HepG2 Assay for human SRY-box transcription factor (SOX) (AID 2282960); conditions: HepG2 Attagene cis-factorial SOX reporter, mRNA; actives raise or lower the signal
Summary of the method: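 Fluorescence-labelled cDNA fragments from reporter transcripts, sized by CE, give the signal. Cells: HepG2, transiently transfected with cis-regulated reporter units. Exposure 24 h; DMSO negative control; bidirectional curve fitting.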

[17] = target: Transcription factor Sp1 (Homo sapiens) (UniProt P08047); experiment: ATG_Sp1_CIS: Attagene CIS-FACTORIAL HepG2 Assay for human Specificity Protein 1 (Sp1) (AID 2282961); conditions: HepG2 Sp1 cis-reporter transcription, actives raise or lower the signal
Sequence of Transcription factor Sp1 (Homo sapiens) (P08047 whole entry, looked up): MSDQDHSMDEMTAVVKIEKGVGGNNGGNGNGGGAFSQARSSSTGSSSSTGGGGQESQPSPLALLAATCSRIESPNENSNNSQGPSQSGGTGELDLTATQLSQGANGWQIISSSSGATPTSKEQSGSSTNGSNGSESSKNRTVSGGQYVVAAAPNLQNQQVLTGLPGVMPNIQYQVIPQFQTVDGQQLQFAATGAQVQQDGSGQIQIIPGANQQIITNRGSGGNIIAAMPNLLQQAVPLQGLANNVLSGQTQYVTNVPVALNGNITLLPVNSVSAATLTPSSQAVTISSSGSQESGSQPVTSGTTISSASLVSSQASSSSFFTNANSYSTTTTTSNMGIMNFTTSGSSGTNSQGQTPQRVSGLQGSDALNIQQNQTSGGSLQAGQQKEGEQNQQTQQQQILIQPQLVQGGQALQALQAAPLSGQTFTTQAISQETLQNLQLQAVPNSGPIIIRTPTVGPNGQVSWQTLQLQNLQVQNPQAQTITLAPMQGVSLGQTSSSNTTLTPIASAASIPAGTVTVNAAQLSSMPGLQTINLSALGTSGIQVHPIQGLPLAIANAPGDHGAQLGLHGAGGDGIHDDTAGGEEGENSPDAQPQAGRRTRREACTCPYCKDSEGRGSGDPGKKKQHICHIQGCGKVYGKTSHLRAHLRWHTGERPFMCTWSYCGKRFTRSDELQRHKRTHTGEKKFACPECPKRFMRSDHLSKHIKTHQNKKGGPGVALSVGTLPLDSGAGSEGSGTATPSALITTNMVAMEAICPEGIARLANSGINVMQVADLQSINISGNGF
Summary of the method: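 Chemicals are dosed onto HepG2 cells transfected with multiple cis-promoter reporter constructs, and after 24 h reporter RNA is reverse-transcribed, PCR-amplified and resolved by capillary electrophoresis for fluorescence quantitation; activity is scored up or down against DMSO.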

[18] = target: Signal transducer and activator of transcription 3 (Homo sapiens) (UniProt P40763); experiment: ATG_STAT3_CIS: Attagene CIS-FACTORIAL HepG2 Assay for human Signal Transducer and Activator of Transcription 3 (STAT3) (AID 2282963); conditions: HepG2, Attagene cis-factorial STAT3 reporter transcription; actives raise or lower the signal
Sequence of Signal transducer and activator of transcription 3 (Homo sapiens) (P40763 whole entry, looked up): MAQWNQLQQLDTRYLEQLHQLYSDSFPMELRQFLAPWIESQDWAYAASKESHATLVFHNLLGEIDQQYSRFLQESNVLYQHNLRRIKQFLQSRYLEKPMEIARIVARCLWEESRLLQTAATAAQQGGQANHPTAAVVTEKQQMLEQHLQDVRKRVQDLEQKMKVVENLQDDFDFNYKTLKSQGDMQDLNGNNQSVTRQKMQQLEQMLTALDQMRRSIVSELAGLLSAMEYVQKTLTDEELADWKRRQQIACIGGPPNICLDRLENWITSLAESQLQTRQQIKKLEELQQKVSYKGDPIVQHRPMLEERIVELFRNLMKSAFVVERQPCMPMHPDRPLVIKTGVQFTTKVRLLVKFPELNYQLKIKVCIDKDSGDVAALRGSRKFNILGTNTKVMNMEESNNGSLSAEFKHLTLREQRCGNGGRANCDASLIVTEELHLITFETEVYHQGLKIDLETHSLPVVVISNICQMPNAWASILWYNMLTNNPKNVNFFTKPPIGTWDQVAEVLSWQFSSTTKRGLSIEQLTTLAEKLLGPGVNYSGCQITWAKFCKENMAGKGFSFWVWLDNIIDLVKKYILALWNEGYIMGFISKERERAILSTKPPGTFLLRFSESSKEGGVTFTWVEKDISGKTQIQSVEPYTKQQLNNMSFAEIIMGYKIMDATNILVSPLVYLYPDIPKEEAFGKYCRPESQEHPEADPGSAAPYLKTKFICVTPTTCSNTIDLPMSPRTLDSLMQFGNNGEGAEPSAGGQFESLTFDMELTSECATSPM
Summary of the method: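 Values derive from bidirectional fits relative to DMSO of reporter mRNA levels, measured by RT-PCR with capillary electrophoresis, in HepG2 cells carrying transiently transfected cis-regulated reporter units and exposed 24 h.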

[19] = ATG_TA_CIS: Attagene CIS-FACTORIAL HepG2 Assay for human TA Basal Promoter (AID 2282964); conditions: HepG2 Attagene CIS-factorial TA basal promoter reporter; actives raise or lower the signal
Summary of the method: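 Background-control readout: TA basal promoter reporter mRNA, fitted in both directions relative to DMSO. Measured by RT-PCR and capillary electrophoresis 24 hours after treating HepG2 human liver cells transiently carrying multiplexed cis-regulated reporter constructs.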

[20] = ATG_TCF_b_cat_CIS: Attagene CIS-FACTORIAL HepG2 Assay for human T-Cell-Factor with beta-catenin (TCF/b-cat) (AID 2282965); conditions: HepG2 TCF/beta-catenin cis-reporter transcription, actives raise or lower the signal
Summary of the method: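 HepG2, transient MRTU transfection, cis-element-driven reporters (endogenous TFs). 24 h compound exposure. Readout: reporter mRNA by RT-PCR + 6-FAM primer extension, HpaI digest, capillary electrophoresis. Gain/loss fit vs DMSO baseline.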

Measured: AC50

Cc1ccc(C)c2ccccc12
inactive: all assays above

C=Cc1cccc(CCl)c1
active: [9] 100 µM | [12] 100 µM | [17] 25.5 µM
inactive: all other assays above

COc1ccc(CO)cc1
inactive: all assays above

C=COCCCl
inactive: all assays above

C=CCO
inactive: all assays above

[Cl-].[Cl-].[Cl-].[Yb+3]
inactive: all assays above

CCCCCCC1CCOC1=O (stereo not given)
inactive: all assays above
